{"source": "the supplement of paper PMC3334620", "note": "Whole data set: some 33,000 sequences, median “E-score (-0.5 to 0.5)” near -0.041, cut for the highest 2% near 0.37. What follows is part of a selection rich in the highest values, with near analogues and random picks from the rest."}
{"molecular_target": "T1, Ecm22 (UniProt Q05958)", "T1 sequence": "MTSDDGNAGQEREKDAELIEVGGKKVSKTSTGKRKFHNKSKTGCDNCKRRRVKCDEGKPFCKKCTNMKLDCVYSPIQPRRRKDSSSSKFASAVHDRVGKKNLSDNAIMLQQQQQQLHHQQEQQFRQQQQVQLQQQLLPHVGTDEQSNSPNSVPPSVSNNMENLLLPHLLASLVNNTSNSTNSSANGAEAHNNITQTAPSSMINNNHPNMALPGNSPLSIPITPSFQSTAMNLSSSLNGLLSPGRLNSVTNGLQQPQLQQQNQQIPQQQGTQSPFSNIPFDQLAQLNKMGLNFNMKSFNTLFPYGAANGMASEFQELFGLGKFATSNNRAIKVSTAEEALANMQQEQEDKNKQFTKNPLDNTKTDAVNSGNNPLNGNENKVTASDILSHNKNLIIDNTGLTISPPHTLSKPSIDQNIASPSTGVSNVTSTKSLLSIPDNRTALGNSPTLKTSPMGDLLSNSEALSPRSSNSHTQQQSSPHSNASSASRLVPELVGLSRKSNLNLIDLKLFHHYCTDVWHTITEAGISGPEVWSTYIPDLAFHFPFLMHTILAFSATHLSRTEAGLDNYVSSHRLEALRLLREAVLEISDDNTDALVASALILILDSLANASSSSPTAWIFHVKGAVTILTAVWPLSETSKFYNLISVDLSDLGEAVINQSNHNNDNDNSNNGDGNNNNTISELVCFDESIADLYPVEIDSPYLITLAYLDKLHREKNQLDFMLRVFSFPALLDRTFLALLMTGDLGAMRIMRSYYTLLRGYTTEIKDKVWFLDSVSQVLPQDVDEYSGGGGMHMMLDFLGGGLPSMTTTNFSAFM", "assay": "PBM E-score (8-mer binding enrichment) (E-score (-0.5 to 0.5)); higher = stronger / more preferred TF binding", "conditions": "protein concentration: 200 nM; construct: GST-full length", "procedure": "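Universal 'all 10-mer' protein binding microarrays (Agilent AMADID 015681) probed with GST-tagged S. cerevisiae TFs (full-length or DBD) made by in vitro transcription/translation (PURExpress), about 100-200 nM. Bound TF was detected with fluorescent anti-GST. Each ungapped 8-mer (which stands for itself and its reverse complement) is scored by the PBM enrichment score (E-score), a modified Wilcoxon-Mann-Whitney statistic from -0.5 to +0.5, computed with the Universal PBM Analysis Suite. Scale: above 0.35 generally sequence-specific binding.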"}
{"sequence": "AGTATATA", "PBM E-score": 0.341}
{"sequence": "CGGACTGC", "PBM E-score": -0.0684}
{"sequence": "AACTGCGG", "PBM E-score": 0.0437}
{"sequence": "ACGAGGGG", "PBM E-score": 0.365}
{"sequence": "GACGCCTA", "PBM E-score": -0.221}
{"sequence": "ACGCTACA", "PBM E-score": -0.0355}
{"sequence": "TAGTCTAA", "PBM E-score": -0.04}
{"sequence": "CCGTACCA", "PBM E-score": 0.423}
{"sequence": "ATGGAACG", "PBM E-score": 0.402}
{"sequence": "TGCGACAA", "PBM E-score": 0.141}
{"sequence": "CATCGTTA", "PBM E-score": 0.259}
{"sequence": "GACACTCC", "PBM E-score": -0.0444}
{"sequence": "CATACGAC", "PBM E-score": 0.451}
{"sequence": "ACTGCTGA", "PBM E-score": -0.19}
{"sequence": "ATGCGAGA", "PBM E-score": 0.302}
{"sequence": "CAGTCGGA", "PBM E-score": -0.067}
{"sequence": "ACGACCTA", "PBM E-score": 0.384}
{"sequence": "CGTACGAG", "PBM E-score": 0.473}
{"sequence": "TCGTTAAA", "PBM E-score": 0.44}
{"sequence": "ATTGAGGA", "PBM E-score": -0.0867}
{"sequence": "AATACGGG", "PBM E-score": 0.229}
{"sequence": "ACGAACGC", "PBM E-score": 0.362}
{"sequence": "CTCAGCTC", "PBM E-score": -0.0614}
{"sequence": "GAAGAAGA", "PBM E-score": -0.0416}
{"sequence": "ACGGTTAC", "PBM E-score": 0.255}
{"sequence": "CTTCTGGC", "PBM E-score": -0.199}
{"sequence": "AGCTCGTG", "PBM E-score": 0.182}
{"sequence": "CACGGACG", "PBM E-score": -0.0335}
{"sequence": "CGGGAATA", "PBM E-score": 0.0624}
{"sequence": "AAAACTCG", "PBM E-score": 0.182}
{"sequence": "AGTCCGAA", "PBM E-score": 0.0505}
{"sequence": "CCTTGAAA", "PBM E-score": -0.0768}
{"sequence": "CACCCGCG", "PBM E-score": -0.0941}
{"sequence": "GAAAGATC", "PBM E-score": 0.0489}
{"sequence": "TACGACTA", "PBM E-score": 0.438}
{"sequence": "ACACGGTC", "PBM E-score": -0.0081}
{"sequence": "ACAAACGA", "PBM E-score": 0.445}
{"sequence": "TTCGACAA", "PBM E-score": 0.0503}
{"sequence": "AGGAGAAA", "PBM E-score": -0.281}
{"sequence": "AACGATCT", "PBM E-score": 0.381}
{"sequence": "GCGTAAGA", "PBM E-score": 0.074}
{"sequence": "AGACGATG", "PBM E-score": 0.00668}
{"sequence": "GACGAAAC", "PBM E-score": 0.287}
{"sequence": "GGACGAGA", "PBM E-score": 0.0358}
{"sequence": "CCGTAACA", "PBM E-score": 0.2}
{"sequence": "AGCGAGGA", "PBM E-score": 0.265}
{"sequence": "CCGGTCAC", "PBM E-score": -0.0785}
{"sequence": "GACGAGAC", "PBM E-score": 0.029}
{"sequence": "TAGAGCCA", "PBM E-score": -0.288}
{"sequence": "CCGACGCG", "PBM E-score": 0.218}
{"sequence": "GTTTCGAA", "PBM E-score": -0.00209}
{"sequence": "GCAGGACA", "PBM E-score": -0.0743}
{"sequence": "ACACAGTA", "PBM E-score": -0.0309}
{"sequence": "CGGGAACC", "PBM E-score": 0.0199}
{"sequence": "CCGTATTA", "PBM E-score": 0.316}
{"sequence": "AGCGGGTA", "PBM E-score": 0.107}
{"sequence": "AATAACAA", "PBM E-score": -0.0956}
{"sequence": "AATGCAGA", "PBM E-score": -0.0678}
{"sequence": "AGCGTTCA", "PBM E-score": -0.121}
{"sequence": "AGCCATTA", "PBM E-score": 0.18}
{"sequence": "ATACGAGA", "PBM E-score": 0.484}
{"sequence": "GTGGCGTA", "PBM E-score": 0.042}
{"sequence": "ACTACGAC", "PBM E-score": 0.329}
{"sequence": "ACTTCACC", "PBM E-score": 0.0335}
{"sequence": "CGCAACAA", "PBM E-score": 0.0504}
{"sequence": "AGCCTGTC", "PBM E-score": 0.0499}
{"sequence": "GCATAGGC", "PBM E-score": -0.178}
{"sequence": "CGTACCCC", "PBM E-score": 0.453}
{"sequence": "CGCGTTTC", "PBM E-score": 0.0578}
{"sequence": "CGTAAAAG", "PBM E-score": 0.367}
{"sequence": "CGTTAAAA", "PBM E-score": 0.287}
{"sequence": "ATTATACA", "PBM E-score": 0.0593}
{"sequence": "CCCGAAGC", "PBM E-score": -0.0995}
{"sequence": "ACGTATTG", "PBM E-score": 0.22}
{"sequence": "CCCGTTGC", "PBM E-score": 0.111}
{"sequence": "ATAGTCGC", "PBM E-score": 0.146}
{"sequence": "CTGGATGC", "PBM E-score": -0.159}
{"sequence": "CGTTAAGA", "PBM E-score": 0.222}
{"sequence": "CGTTCCCA", "PBM E-score": 0.443}
{"sequence": "ACGGCGAC", "PBM E-score": 0.21}
{"sequence": "ATTCGTTG", "PBM E-score": 0.277}
{"sequence": "ACGATAAT", "PBM E-score": 0.309}
{"sequence": "CCTCATAG", "PBM E-score": -0.183}
{"sequence": "CCATTCCA", "PBM E-score": -0.228}
{"sequence": "GTATGAAC", "PBM E-score": 0.234}
{"sequence": "TCGAACGA", "PBM E-score": 0.373}
{"sequence": "CATCGTCG", "PBM E-score": 0.0968}
